Source: PubChem BioAssay (NCI)
Compounds without any hit were thinned out: in the full panel of roughly 83,000, 20% have a hit.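 Treatment: one concentration, 48 hours, 96-well format. Scoring: percent growth, with anything below 10 considered active.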 Activity calls are given as the source filed them.

Legend:
Test in all cases: NCI-60 one-dose screen, 48 h (100 = growth as untreated, 0 = no growth, -100 = all killed)
[1] = system: NCI-H226 lung; settings: 10 µM
[2] = system: NCI-H322M lung; settings: 10 µM
[3] = system: HOP-62 NSCLC; settings: 10 µM
[4] = system: NCI-H460 lung; settings: 10 µM
[5] = system: NCI-H522 lung; settings: 10 µM
[6] = system: A549/ATCC NSCLC; settings: 10 µM
[7] = system: COLO 205 colon; settings: 10 µM
[8] = system: DU-145 prostate; settings: 10 µM
[9] = system: SF-268 CNS; settings: 10 µM
[10] = system: SF-295 CNS; settings: 10 µM
[11] = system: SF-539 CNS; settings: 10 µM
[12] = system: UACC-257 melanoma; settings: 10 µM
[13] = system: HT29 colon; settings: 10 µM
[14] = system: SNB-75 CNS; settings: 10 µM
[15] = system: U251 CNS; settings: 10 µM
[16] = system: PC-3 prostate; settings: 10 µM
[17] = system: SK-MEL-5 melanoma; settings: 10 µM
[18] = system: UACC-62 melanoma; settings: 10 µM
[19] = system: SK-MEL-2 melanoma; settings: 10 µM
[20] = system: HL-60(TB) leukemia; settings: 10 µM unless noted

Measured: growth

COc1cc(OC)c(S(=O)(=O)N(CCCl)CCCl)cc1C(=O)/C=C/c1ccc(C)cc1
inactive: [1] 81.5% | [2] 89.1% | [3] 70.8% | [4] 31.9% | [5] 82.6% | [6] 79.2% | [7] 117% | [8] 88.3% | [9] 67.2% | [10] 66.7% | [11] 56.9% | [12] 90% | [13] 80.7% | [14] 90.1% | [16] 67.6% | [17] 97.5% | [18] 74.3% | [19] 92.3% | [20] 65.6%
active: [15] -2.54%

O=C(/C=C/c1ccco1)c1nc2ccccc2n1Cc1ccc(F)cc1
inactive: [1] 77.9% | [2] 79.2% | [3] 87.6% | [4] 70.9% | [5] 62.1% | [6] 62.2% | [7] 81.9% | [8] 56.6% | [9] 63.4% | [10] 76% | [11] 64.6% | [12] 62.7% | [13] 68% | [14] 28.7% | [15] 40.9% | [16] 65.6% | [17] 86.5% | [18] 45.4% | [19] 69.9% | [20] 15.8%

CC1=C(CCC=O)C2=C(C)C3(CC3)[C@@](C)(O)C(=O)C2=C1
active: [1] -61.5% | [2] -84.9% | [3] -62.7% | [4] -42.6% | [5] -90% | [6] -2.03% | [7] -71.4% | [8] -100% | [9] 6.81% | [10] -64.3% | [11] -100% | [12] -92.1% | [13] -56.1% | [14] -96.9% | [15] -99.6% | [16] -40.6% | [17] -100% | [18] -96.5% | [19] -70.6%

O=C(/C=C/c1cccc(Br)c1)c1nc2ccccc2n1Cc1ccc(Br)cc1
active: [1] -67.7% | [3] -42% | [4] -40.3% | [5] -53.4% | [7] -34.1% | [8] 4.37% | [10] -19.7% | [11] -66% | [12] 6.73% | [13] -49% | [15] -83.3% | [16] 0.947% | [17] -26.4% | [18] -82.5% | [19] -42.3% | [20] -19.3%
inactive: [2] 51.9% | [6] 28% | [9] 26.8% | [14] 59.7%

C#CC[Se]C(=O)c1ccc2n[se]nc2c1
active: [20] 1.82%
inactive: [1] 23% | [2] 12% | [3] 28.6% | [4] 63.9% | [5] 51.9% | [6] 59.7% | [7] 58.6% | [8] 71.8% | [9] 89.4% | [10] 25.4% | [11] 40.3% | [12] 59.3% | [13] 39.6% | [14] 56.5% | [15] 73.2% | [16] 39.6% | [17] 83.2% | [18] 51.4% | [19] 104%

COC(=O)C[C@](O)(CCCC(C)C)C(=O)O[C@H]1C(OC)=C[C@@]23CCCN2CCc2cc4c(cc2[C@@H]13)OCO4
inactive: [2] 25.4% | [3] 21.3%
active: [1] -12.3% | [4] -28.6% | [5] -59.4% | [6] -7.85% | [7] -2.77% | [8] -3.16% | [9] 3.83% | [10] -8.14% | [11] -47.7% | [12] -25.9% | [13] -22.7% | [14] -46.7% | [15] -19.5% | [16] 1.16% | [17] -39% | [18] 0.442% | [19] -0.0193% | [20] -28.7%

O=C(NCCCCC(c1ccc(F)cc1)c1ccc(F)cc1)Nc1ccc([N+](=O)[O-])c(C(F)(F)F)c1
active: [1] 0.603% | [2] 6.54% | [3] -29% | [4] 7.56% | [5] -16.9% | [6] 6% | [7] -100% | [10] -4.61% | [11] -28.2% | [12] -15.7% | [13] -11% | [14] -9.8% | [15] 2.48% | [16] -4.82% | [17] -100% | [18] -14.9% | [19] -71%
inactive: [8] 20.9% | [9] 18.5%

C=CCN=C([Se])NC(=O)c1ccc2c(c1)OCO2
inactive: [1] 119% | [2] 14.8% | [3] 26.9% | [4] 18.3% | [5] 105% | [6] 40.4% | [7] 122% | [8] 101% | [9] 110% | [10] 13.7% | [11] 67.3% | [12] 102% | [13] 96% | [14] 26% | [15] 36.2% | [16] 40.1% | [17] 90.8% | [18] 97.9% | [19] 143% | [20] 106%
